# Assay outcomes: PubChem BioAssay, several laboratories
# In the library only some 5.4% were active in any assay of this set; here they are far more common.
# GASC-1 inh: inhibitors of GASC-1 histone demethylase, primary screen, biochemical, fluorescence, DELFIA europium; Lysine-specific demethylase 4C (Homo sapiens), Q9H3R0; GST-JMJD2C(1-420) H3K9me3 demethylation; inhibition, % at 2.35 µM; hit rate 0.069% among 330,000; AID 2099, 2009;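 active = more than half of a compound's replicate wells show inhibition beyond 50%, single wells judged on their own value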;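 note: signal counts dimethyl H3K9 product captured on neutravidin plate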
# Target sequence (Q9H3R0 1-420 limits assumed): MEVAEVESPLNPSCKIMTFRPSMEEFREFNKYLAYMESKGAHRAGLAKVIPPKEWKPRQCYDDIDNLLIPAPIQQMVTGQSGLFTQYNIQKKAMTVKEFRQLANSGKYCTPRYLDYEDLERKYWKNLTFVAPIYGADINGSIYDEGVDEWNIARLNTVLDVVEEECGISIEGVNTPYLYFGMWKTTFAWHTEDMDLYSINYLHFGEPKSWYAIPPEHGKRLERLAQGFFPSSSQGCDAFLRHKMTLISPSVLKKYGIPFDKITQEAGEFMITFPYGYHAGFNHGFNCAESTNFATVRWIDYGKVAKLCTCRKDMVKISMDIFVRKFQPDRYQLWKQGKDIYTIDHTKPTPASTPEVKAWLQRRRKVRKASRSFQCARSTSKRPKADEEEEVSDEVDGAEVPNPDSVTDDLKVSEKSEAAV
# ALR inh: inhibitors of human ALR sulfhydryl oxidase, primary screen, biochemical, H2O2 detection, HRP-luminol luminescence, single point | FAD-linked sulfhydryl oxidase ALR (Homo sapiens), P55789 | purified ALR, DTT oxidation | inhibition, % (test concentration not listed) | hit rate 3.8% among 290,000 | AID 485317, 2010;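 active = mean replicate inhibition above about 79%, with every replicate also reaching it, limit read from the data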
# Target sequence (P55789 whole entry, looked up): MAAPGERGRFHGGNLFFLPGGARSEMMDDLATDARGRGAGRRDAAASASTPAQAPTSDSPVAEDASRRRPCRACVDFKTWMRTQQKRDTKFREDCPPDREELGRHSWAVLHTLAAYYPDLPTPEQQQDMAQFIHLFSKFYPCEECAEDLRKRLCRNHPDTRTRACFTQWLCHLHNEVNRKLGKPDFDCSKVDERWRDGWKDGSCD
# SMARCA2 act: SMARCA2 (BRM) function activators, primary screen, cell-based, luminescence, high throughput | hit rate 1% among 370,000 | AID 652017, 2013 | MG213 cells, MMTV-luciferase reporter, dexamethasone, overnight | activation, % at 9.1 µM; in the data active = activation above about 7.8%
# M18AAP inhibitor: PfM18AAP inhibitors, malaria aminopeptidase, primary screen, biochemical, QFRET, recombinant enzyme. M18 aspartyl aminopeptidase (Plasmodium falciparum 3D7). H-Glu-NHMec fluorogenic cleavage. inhibition, % at 7.35 µM. hit rate 1.2% among 290,000. AID 1822, 2009;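 active = inhibition above the campaign mean inhibition over all tested compounds plus 3 SD, cut at about 28% in these data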
# beta cell repl: inducers of MIN6 beta-cell proliferation, primary screen, ATP luminescence, uHTS. MIN6 cells proliferation, ATPlite luminescence, 48 h; cells starved in 0.2% serum; 100% = growth in 10% serum. proliferation, % at 10 µM. hit rate 0.29% among 330,000. AID 2380, 2010;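 active = compounds whose signal lies at least 3.5 SD above the mean of all wells on their plate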
# Exocytosis inh: LAMP-1 surface exposure blockers, TALL-104 cells – cell-based, flow cytometry, MLPCN library, primary screen. TALL-104 LAMP-1 surface exposure; cells stimulated with thapsigargin and PMA. inhibition, % at 10 µM. hit rate 0.66% among 360,000;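 active = inhibition above about 55%, limit read from the data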
# Hits are given with their value; i = inactive; nt = no result shown.
SMILES,GASC-1 inh,ALR inh,SMARCA2 act,M18AAP inhibitor,beta cell repl,Exocytosis inh
CN1C(=O)CC(N2CCN(c3ccc(Cl)cc3)CC2)C1=O (configuration not stated),i,98,i,i,i,i
O=C1N=c2ccccc2=C1c1sc(=S)n(NC(=O)c2cccc(O)c2)c1O,i,nt,i,i,nt,i
CSC(=NC#N)N1CCN(c2cccc(Cl)c2)CC1,i,94,i,i,i,i
CCOC(=O)/C(=C\c1cccnc1)C(=O)c1cc(C(C)=O)c(Nc2ccccc2)s1,i,i,nt,i,i,60
O=C(CN1C(=O)NC2(CCCCC2)C1=O)Nc1ccc(N2CCCCC2)cc1,i,93,i,nt,i,i
Nc1[nH]c2cc(Cl)ccc2c1C(=O)NCCc1ccc(Cl)cc1,nt,nt,i,nt,nt,nt
COC(=O)[C@]12C[C@H](CC(=O)N3CCOCC3)C(=O)N(Cc3ccc4c(c3)OCO4)C1=C[C@H](C(C)(C)C)O[C@@H]2C,nt,nt,i,nt,nt,nt
Cc1ccccc1CNC(=O)CN1CCCc2ccccc21,nt,nt,i,nt,nt,nt
COC(=O)CSc1nnc(-c2cccs2)o1,nt,nt,i,nt,nt,nt
COc1cc(NC(=O)CSc2ncnc3sc4c(c23)CCCC4)c(C(=O)O)cc1OC,i,88,i,i,i,i
Cc1cccc(-c2nc(CS(=O)CC(=O)NCc3cccs3)c(C)o2)c1 (configuration not stated),i,nt,i,i,i,i
Clc1cc(Cl)cc(CN2CCN(c3ncc(Cc4ccccc4)cn3)CC2)c1,nt,nt,i,nt,nt,nt
COc1ccc(C(=O)CCN2CCc3cc(OC)c(OC)cc3C2)cc1,i,97.9,i,i,i,i
Cc1ccccc1NCCNc1ccccc1C,i,99,i,i,i,i
CCCNS(=O)(=O)c1cccc(C(=O)OCc2cc(=O)oc3cc(OC)ccc23)c1,i,nt,i,i,i,70
COc1cc(/C=C(\C#N)c2nnc(N3CCOCC3)n2-c2ccccc2)ccc1O,i,99,i,i,i,i
CN(CC1CCN(CCc2cccc(C(F)(F)F)c2)CC1)C(=O)c1ccc(F)cc1,i,nt,i,i,i,i
C=CCNC(=O)CC1Nc2c3ccccc3nc(=S)n2C1=O (configuration not stated),i,94.9,i,i,i,i
N#CCCN(C(=O)CSc1ccc2c(c1)OCCO2)c1ccc(F)cc1,i,98,i,i,i,i
Cc1ccc(-n2c(Cc3cccs3)nnc2SCc2ccc(Br)cc2)cc1,nt,nt,i,nt,nt,nt
Cc1ccc(/C=N/n2c(C3CCCCC3)n[nH]c2=S)o1,i,96.7,i,i,i,i
Cc1ccc(NC2c3ncccc3C(=O)N2Cc2cccs2)cc1C (configuration not stated),i,i,i,i,i,i
CCCOC(=O)c1c(NC(=O)C2CCCO2)sc(C(=O)OC)c1C (configuration not stated),i,nt,i,39,i,i
Cc1nc2ccc(NC(=O)c3cc(Cl)ccc3F)cc2c(=O)[nH]1,nt,nt,i,nt,nt,nt
CCOc1ccc(-c2nc(CSc3nncs3)cs2)cc1OC,i,94,i,i,i,i
SMILES,GASC-1 inh,ALR inh,SMARCA2 act,M18AAP inhibitor,beta cell repl,Exocytosis inh
Cc1nn(CCC(=O)NNC(=O)Nc2ccccc2)c(C)c1[N+](=O)[O-],nt,nt,i,nt,nt,nt
O=C(COC(=O)c1ccccc1Nc1ccccc1)NCc1ccccc1,i,97.3,i,i,i,i
COc1ccc(NC2CCCN(C(=O)c3cccnc3SC)C2)cc1OC (configuration not stated),i,100,i,i,i,i
CC1CCN(C2=NN3C(=N)/C(=C\c4ccc(OC(=O)c5ccco5)cc4)C(=O)N=C3S2)CC1,i,i,i,i,i,i
COc1ccc(-n2c(CNC(=O)COc3ccc(Cl)cc3Cl)n[nH]c2=S)cc1,nt,i,i,i,i,i
CN(C)c1ccc(/C=N/NC(=S)NCc2ccco2)cc1,i,97.7,i,i,i,i
O=C(Nc1ccc(S(=O)(=O)Nc2ncccn2)cc1)C1=COCCO1,i,97,i,nt,i,i
Cc1noc(C)c1C(=O)OCC(=O)c1c[nH]c2ccccc12,i,i,i,i,i,i
CN(C)c1ccc(/C=N/NC(=O)CNC(=O)/C=C/c2ccco2)cc1,i,90.9,i,i,i,i
COC(=O)[C@@]12CCCCC3=C1N(CCC3)C(=O)[C@H]2CC(=O)NCCCN1CCCC1=O,nt,nt,i,nt,nt,nt
Cc1c(C)c(C)c(C(=O)CCc2cccc(NC(=O)CCC(=O)O)c2)c(C)c1C,i,95,i,i,i,i
COc1ccc(/C=N/N=C2/NC(=O)C(CC(=O)O)S2)cc1OCc1ccccc1Cl (configuration not stated),i,91.9,i,i,i,i
Cc1ccccc1OCC(=O)NNC(=S)NC(=O)c1ccccc1[N+](=O)[O-],i,nt,i,i,i,i
Cc1ccc(Nc2nnc(SCC(=O)Nc3cccnc3Cl)s2)cc1C,i,i,i,29,i,i
CC(=O)Nc1ccc(SCC(=O)N(C)CC(=O)Nc2ccccc2Cl)cc1,i,98,i,nt,i,i
CCCCNC(=O)C1CCCN1C(=O)NCc1ccccc1OC (configuration not stated),nt,nt,i,nt,nt,nt
O=C1C=CC(=NN=C(c2ccccc2)c2ccccc2)C=C1,nt,nt,i,nt,nt,i
O=C(OC12CCCN(C1)/C(=C/c1ccccc1)C2)c1ccc(Cl)cc1 (configuration not stated),nt,nt,i,nt,nt,nt
O=C(O)c1cc2ccccc2cc1Nc1ccccc1,i,99.4,i,i,i,i
Cc1nn2c(NCCCN(C)C)c3c(nc2c1-c1ccccc1)CCCC3,i,97.1,i,i,i,i
CC(=O)N1CCN(C(=S)c2ccc(Cl)cc2)CC1,i,i,i,i,i,i
COc1cc(OC)cc(C(=O)NNC(=S)NC(=O)c2cccnc2)c1,i,98,i,i,i,i
COCCNC(=O)/C(C#N)=C/c1cc(Br)c(O)c(OC)c1,i,83,i,i,i,i
CCCCOc1ccc(CSc2nc(C)[nH]c2[N+](=O)[O-])cc1[N+](=O)[O-],i,99,i,i,i,i
CCCCCCCc1c(C#N)c(N)[nH]c(=S)c1C#N,i,96,i,i,i,nt
